In the library only some 7.9% were active in any assay of this set; here they are far more common.
SW480 rereplic – A quantitative high throughput screen for small molecules that induce DNA re-replication in SW480 colon adenocarcinoma cells | SW480 DNA re-replication, Hoechst DNA content imaging, 48 h | 340,000 compounds, 1.8% hits | Potency, µM (highest dose often 46.1 µM), for inactives: at the highest dose re-replication activation, hits mostly activators; further: % of control where 0% means no effect; nearly all actives have a fitted effect of over 55% in size
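250 cells/well; 23 nL cpd via pin tool; 48 hr, 37 C, 5% CO2; Hoechst 40 min; imager read of total nuclear intensity, ex 405/em 500-530 nm.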
HT1080 IDH1KD tx – qHTS for induction of synthetic lethality in tumor cells producing 2HG: qHTS for the HT-1080-IDH1KD cell line; HT-1080 IDH1 knockdown viability, ATP luminescence, 48 h; Potency, µM (titrated, usually from 46.1 µM), for inactives: top-dose activity, negative = toxicity, usual class: cytotoxic; 360,000 compounds, 2% hits; AID 686971, 2013;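 further: 0% = DMSO wells and -100% = cell-free medium wells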
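In this qHTS, HT-1080 cells depleted of IDH1 are exposed for 48 h at 37 °C to compound titrations. Toxicity is scored from CellTiter-Glo luminescence, with DMSO as full viability and medium alone as none.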
KB-3-1 cytotox – qHTS assay for MDR1-selective chemotherapeutics: Primary screen using the parental adenocarcinoma cell KB-3-1; KB-3-1 viability, CellTiter-Glo ATP luminescence, 72 h; Potency, µM (top dose mostly 46.1 µM), most hits filed as cytotoxic; 400,000 compounds, 1.4% hits; AID 1347075, 2019; further: on the % scale 0 is the no-effect control and ±100 the full control effect; nearly all actives have a fitted effect of over 60% in size
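KB-3-1 cells, DMEM (no phenol red) + 10% FBS; compound by pin transfer, 72 h, 37 °C. Readout: CellTiter-Glo luminescence after 10 min. Data normalized, curve-fitted.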
KB-V1 cytotox – qHTS assay for MDR1-selective chemotherapeutics: Primary screen using the drug-selected MDR subline cells KB-V1 | Potency, µM (titrated, usually from 46.1 µM), usual class: cytotoxic | 400,000 compounds, 3.4% hits | KB-V1 MDR cells viability, CellTiter-Glo, 72 h | AID 1347076, 2019; further: on the % scale 0 is the no-effect control and ±100 the full control effect; nearly all actives have a fitted effect of over 60% in size
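Luminescent ATP read-out (CellTiter-Glo, 10 min) measures survival of drug-selected KB-V1 MDR cells after 72 h, 37 degrees C compound exposure. Medium: phenol-red-free DMEM, 10% FBS. Values from fitted concentration-response curves.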
HT1080NT lethal – qHTS for induction of synthetic lethality in tumor cells producing 2HG: qHTS for the HT-1080-NT fibrosarcoma cell line; AID 686970, 2013; 360,000 compounds, 1.6% hits; HT-1080-NT fibrosarcoma viability, CellTiter-Glo ATP luminescence, 48 h; Potency, µM (doses to about 46.1 µM), for inactives: at the highest dose activity, negative = less viability, most hits filed as cytotoxic;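 further: NT is the 2HG producing partner of a matched IDH1 knockdown line; 0% = DMSO-treated cells and -100% = media-only wells without cells; nearly all actives have a fitted effect of over 55% in size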
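Fibrosarcoma NT cells, 750 per well in 5% FBS RPMI, were exposed to compound for 48 hours. Viability: CellTiter-Glo luminescence.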
MCF10A rereplic – A quantitative high throughput screen for small molecules that induce DNA re-replication in MCF 10a normal breast cells. MCF 10A DNA re-replication, Hoechst nuclear intensity, 48 h. Potency, µM (series often up to 46.1 µM), for the others: at the top dose activity, positive = re-replication, most hits filed as activators. 350,000 compounds, 2.9% hits; further: % of control where 0% means no effect; nearly all actives have a fitted effect of over 50% in size
* hit, by the source's call; i = inactive; u = inconclusive; x = no result given; [ ] = another dose, or the depositor's remark. The call rests on the fitted dose curve; in most records, active means well fitted curve in the direction sought with a large enough effect; inconclusive means small, poorly fitted or top-dose-only effect, or another doubt; inactive means no such curve, though single readings can be large; an effect the other way counts as inactive or inconclusive. Potency means the concentration at half of the fitted maximal effect.

SMILES	SW480 rereplic	HT1080 IDH1KD tx	KB-3-1 cytotox	KB-V1 cytotox	HT1080NT lethal	MCF10A rereplic
N#Cc1ccc(NC(=O)COC(=O)C2Cc3ccccc3CN2C(=O)c2ccccc2)cc1 (configuration not stated)	4.7%	0.5%	i	i	-16.1%	12.9%
c1ccc2c(c1)ncn2CCCCOc1ccc2c(c1)CCC2	u	3.5%	u	u	-3.0%	20.6µM*
Cc1ccc(-c2noc(-c3ccc(N4CCCC4)c([N+](=O)[O-])c3)n2)cc1	x	x	i	i	x	x
O=C(Nc1ccc2c(c1)OCO2)C1CCN(S(=O)(=O)c2ccc3c(c2)OCCO3)CC1	28.8%	-8.1%	i	u	-11.0%	4.3%
CCc1ccccc1N(CC)C(=O)C1CCN(c2ncnc3c2nc2n3CCCCC2)CC1	u	u	u	u	-5.3%	23.1µM*
N#Cc1ccc(NC(=O)COCc2cc(-c3ccc4c(c3)OCO4)on2)cc1	x	x	i	i	x	x
Cc1cccc(N2CCN(C(c3ccccc3)c3nnnn3C(C)(C)C)CC2)c1C (configuration not stated)	u	1.8%	u	9.2µM*	6.6%	17.6%
CCOc1ccc(C(=O)OCC(=O)c2c(N)n(C)c(=O)n(C)c2=O)cc1OCC	-2.0%	-1.3%	i	i	-1.4%	6.0%
O=C(CCCn1c(=O)c2ccccc2n(CC(=O)Nc2cccc(C(F)(F)F)c2)c1=O)NCc1ccc2c(c1)OCO2	x	x	i	u	x	x
NC(=O)[C@H]1O[C@@H](O)[C@H](O)[C@@H](O)[C@@H]1O	-1.8%	x	x	x	x	-0.1%
COc1ccc(CNC(=O)C2(C)Cc3c(-c4ccccc4)ccnc3O2)cc1OC (configuration not stated)	x	-27.6%	i	i	-20.2%	x
c1ccc2c(c1)oc1c(NCC3CCCO3)ncnc12 (configuration not stated)	-5.2%	-11.1%	i	16.4µM*	-1.7%	-1.4%
COc1ccccc1NCC(=O)N/N=C(\C)c1cccs1	-24.1%	3.1%	i	i	2.5%	0.4%
Cc1cc(NCCN2CCOCC2)n2nc(C)c(-c3ccc(Cl)cc3)c2n1	12.2%	u	u	23.1µM*	23.1µM*	-0.7%
Nc1cnn(C2OC(CO)C(O)C2O)c(=O)n1 (configuration not stated)	-5.0%	-29.1%	2.31µM*	4.11µM*	-8.8%	1.0%
CCc1nc2ccc(C(=O)NCC3CCCCC3)cn2c1N(CCC(C)C)CCN(C)C	x	16.4µM*	i	i	18.4µM*	x
N#Cc1nc(/C=C/c2ccc(F)cc2)oc1N1CCCCC1	x	x	i	i	x	x
Oc1c(CN2CCOCC2)cc(CN2CCOCC2)c(O)c1O	-1.7%	-1.8%	i	i	4.4%	1.2%
CCN=c1scc(C)n1/N=C/c1cc(Br)c(O)c(OC)c1	7.0%	u	i	i	-17.2%	20.6µM*
CCOC(=O)c1c(C)[nH]c(C)c1S(=O)(=O)N1CCCC(C(=O)Nc2cc(C)ccc2C)C1 (configuration not stated)	x	x	i	i	x	x
O=C1c2ccccc2C(=O)N1CCCc1c[nH]c2ccccc12	25.9%	-13.9%	i	20.6µM*	8.4%	u
CCNC(=O)C1(C)CCN1CCC(=O)c1ccc(Br)cc1 (configuration not stated)	x	4.7%	i	i	13.7%	x
Cc1ccc(S(=O)(=O)Nc2ccccc2-c2ccccc2NS(=O)(=O)c2ccc(C)cc2)cc1	-3.3%	u	u	u	u	u
O=C(Nc1nc(-c2ccccc2)c(-c2ccccc2)s1)c1ccc(S(=O)(=O)N2CCCC2)cc1	-3.3%	7.1%	u	4.11µM*	6.7%	6.6%
COc1ccc(-c2csc(N(CCCN(C)C)C(=O)c3cc(OC)c(OC)c(OC)c3)n2)cc1	7.4%	-8.6%	i	i	-1.2%	1.3%
SMILES	SW480 rereplic	HT1080 IDH1KD tx	KB-3-1 cytotox	KB-V1 cytotox	HT1080NT lethal	MCF10A rereplic
CC1CCN(CC(=O)Nc2nc(-c3ccccc3)cs2)CC1	-2.0%	4.9%	i	i	-2.5%	u
Cc1cc(NC(=O)CCS(=O)(=O)c2cc3c4c(c2)CCN4C(=O)CC3)ccc1Br	x	x	i	i	x	x
Cc1ccc(/C=C/C(=O)c2ccccc(=O)c2O)c(C)c1	u	18.4µM*	16.4µM*	8.2µM*	20.6µM*	u
Cc1[nH]c2ccccc2c1N=Nc1ccccc1F	-1.7%	u	i	u	u	4.9%
Fc1cccc(Nc2nc(N3CCOCC3)nc(N3CCOCC3)n2)c1	u	-9.1%	u	i	0.3%	23.1µM*
COc1cc(C(=O)N/N=C/c2sccc2C)cc(OC)c1OC	1.16µM*	0.259µM*	0.651µM*	u	0.517µM*	u
COc1ccc(C2c3c(-c4ccccc4O)n[nH]c3C(=O)N2Cc2ccco2)cc1OC (configuration not stated)	-2.6%	-17.0%	i	i	u	10.8%
CCCCCNC(=O)c1cn(CC)c2cc(N3CCN(C)CC3)c(F)cc2c1=O	u	u	i	i	16.4µM*	u
CCCN(c1ccc(C(C)C)cc1)S(=O)(=O)c1ccc2c(c1)n(C)c(=O)c(=O)n2C	x	x	i	i	x	x
COc1ccc(OC)c(S(=O)(=O)N2CCC(C(=O)Nc3cc(C)ccc3C)CC2)c1	4.61µM*	1.7%[9.24 µM]	i	u	1.9%	u
COc1ccccc1CNc1ccc(-c2nc(-c3ccncc3)no2)cc1[N+](=O)[O-]	x	x	i	i	x	x
COC(=O)c1c(-c2ccc(OC)cc2)sc2ccc(N3CCOCC3)cc12	0.5%	-22.8%	14.6µM*	i	-19.2%	10.5%
COc1ccc(CNC(=O)c2ccc3c(c2)N(C)C(=O)C2CCCCN32)cc1OC (configuration not stated)	x	x	i	i	x	x
CCC(C)(C)c1ccc(OCCCC[n+]2cccc(C)c2)c(C(C)(C)CC)c1	u	4.11µM*	3.26µM*	i	6.51µM*	u

Screens: PubChem BioAssay, National Center for Advancing Translational Sciences (NCATS)
